# Results from PubChem BioAssay AID1159580 (chemical genetic matrix, 2015).
# The whole screen tested about 5,500 compounds, of which about 2,000 (36%) were called active. Not shown: some 18% with an inconclusive outcome. The list shows a part of the results. Unmarked numbers belong to inactive results. Cut-off read from the data, not from the text of the source: active = normalized growth mostly below about 0.91 (no sharp cut-off); inconclusive = no clear call, values can overlap the other calls; inactive = mostly above about 0.92.
# Experiment: chemical genetic growth profiling, strain panel (AID 1159580);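 note: tested at 20 µM; growth read once vehicle control cultures reached saturation at 30 °C; 1 = growth at the plate median or of vehicle wells; lower values mean less growth of the strain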
# Settings: S. cerevisiae deletion strains, growth OD
smiles,measurement,setting,value
C[C@]12CCC3C(CC[C@H]4C[C@H](O)CC[C@]34C)C1CC[C@@H]2O (some centres not stated),normalized growth,"locus YBR021W, strain FUR4, stronger effect = lower value",0.803 (active)
same,normalized growth,"locus YBR229C, strain ROT2, stronger effect = lower value",1.01
same,normalized growth,"locus YCL029C, strain bik1, stronger effect = lower value",0.948
same,normalized growth,"locus YDL035C, strain GPR1, stronger effect = lower value",0.883
same,normalized growth,"locus YDL074C, strain BRE1, stronger effect = lower value",0.929
same,normalized growth,"locus YDL101C, strain DUN1, stronger effect = lower value",0.938
same,normalized growth,"locus YDL185W, strain tfp1, stronger effect = lower value",0.978
same,normalized growth,"locus YDL192W, strain arf1, stronger effect = lower value",0.965
same,normalized growth,"locus YDR101C, strain arx1, stronger effect = lower value",0.991
same,normalized growth,"locus YDR162C, strain NBP2, stronger effect = lower value",0.628 (active)
same,normalized growth,"locus YDR318W, strain mcm21, stronger effect = lower value",0.948
same,normalized growth,"locus YDR388W, stronger effect = lower value",0.994
same,normalized growth,"locus YDR502C, strain sam2, stronger effect = lower value",0.899 (active)
same,normalized growth,"locus YER110C, stronger effect = lower value",1.01
same,normalized growth,"locus YER155C, strain BEM2, stronger effect = lower value",1.01
same,normalized growth,"locus YER167W, strain BCK2, stronger effect = lower value",1.02
same,normalized growth,"locus YGL078C, strain dbp3, stronger effect = lower value",0.844 (active)
same,normalized growth,"locus YGL086W, strain mad1, stronger effect = lower value",0.951
same,normalized growth,"locus YGL248W, strain PDE1, stronger effect = lower value",0.882 (active)
same,normalized growth,"locus YGR078C, strain PAC10, stronger effect = lower value",0.908
same,normalized growth,"locus YGR135W, strain pre9, stronger effect = lower value",0.858 (active)
same,normalized growth,"locus YGR252W, strain gcn5, stronger effect = lower value",0.756 (active)
same,normalized growth,"locus YHR079C, strain IRE1 (second series), stronger effect = lower value",1.01
same,normalized growth,"locus YHR094C, strain hxt1, stronger effect = lower value",1
same,normalized growth,"locus YHR129C, strain ARP1, stronger effect = lower value",0.968
same,normalized growth,"locus YHR200W, strain rpn10, stronger effect = lower value",0.987
same,normalized growth,"locus YIL066C, strain RNR3, stronger effect = lower value",1
same,normalized growth,"locus YIL073C, strain SPO22, stronger effect = lower value",0.875
same,normalized growth,"locus YIL125W, strain kgd1, stronger effect = lower value",0.993
same,normalized growth,"locus YIR030C, strain dcg1, stronger effect = lower value",0.991
same,normalized growth,"locus YJL095W, strain BCK1, stronger effect = lower value",0.721 (active)
same,normalized growth,"locus YJL134W, strain LCB3, stronger effect = lower value",1.01
same,normalized growth,"locus YJL168C, strain set2, stronger effect = lower value",1
same,normalized growth,"locus YJL187C, strain SWE1 (second series), stronger effect = lower value",0.882
same,normalized growth,"locus YJR075W, strain HOC1, stronger effect = lower value",0.981
same,normalized growth,"locus YKL009W, strain mrt4, stronger effect = lower value",0.813 (active)
same,normalized growth,"locus YKL068W, stronger effect = lower value",0.988
same,normalized growth,"locus YKL085W, strain MDH1 (second series), stronger effect = lower value",1.01
same,normalized growth,"locus YKL085W, strain MDH1, stronger effect = lower value",1.01
same,normalized growth,"locus YKL190W, strain CNB1, stronger effect = lower value",1.02
same,normalized growth,"locus YKR001C, strain vps1, stronger effect = lower value",0.83 (active)
same,normalized growth,"locus YLR039C, strain RIC1, stronger effect = lower value",0.538 (active)
same,normalized growth,"locus YLR058C, strain SHM2, stronger effect = lower value",0.944
same,normalized growth,"locus YLR102C, strain apc9, stronger effect = lower value",1
same,normalized growth,"locus YLR262C, strain YPT6, stronger effect = lower value",0.421 (active)
same,normalized growth,"locus YLR268W, strain sec22, stronger effect = lower value",0.974
same,normalized growth,"locus YLR330W, strain CHS5, stronger effect = lower value",0.891 (active)
same,normalized growth,"locus YLR342W, strain FKS1 (second series), stronger effect = lower value",0.814
same,normalized growth,"locus YLR371W, strain rom2, stronger effect = lower value",1.05
same,normalized growth,"locus YLR418C, strain cdc73, stronger effect = lower value",0.894
same,normalized growth,"locus YML016C, strain PPZ1, stronger effect = lower value",0.989
same,normalized growth,"locus YML032C, strain rad52, stronger effect = lower value",0.924
same,normalized growth,"locus YML124C, strain tub3, stronger effect = lower value",1.01
same,normalized growth,"locus YMR078C, strain ctf18, stronger effect = lower value",0.988
same,normalized growth,"locus YMR223W, strain ubp8, stronger effect = lower value",0.936
same,normalized growth,"locus YMR307W, strain GAS1, stronger effect = lower value",0.798
same,normalized growth,"locus YNL067W, strain RPL9B, stronger effect = lower value",0.876
same,normalized growth,"locus YNL233W, strain BNI4, stronger effect = lower value",0.904
same,normalized growth,"locus YNL250W, strain rad50, stronger effect = lower value",0.912
same,normalized growth,"locus YNL271C, strain bni1, stronger effect = lower value",0.942
same,normalized growth,"locus YNL298W, strain CLA4, stronger effect = lower value",0.893 (active)
same,normalized growth,"locus YNL307C, strain MCK1, stronger effect = lower value",0.885 (active)
same,normalized growth,"locus YNR052C, strain pop2, stronger effect = lower value",0.884 (active)
same,normalized growth,"locus YOL006C, strain TOP1, stronger effect = lower value",0.926
same,normalized growth,"locus YOL012C, strain htz1",1.56
same,normalized growth,"locus YOL147C, strain pex11, stronger effect = lower value",1.01
same,normalized growth,"locus YOR061W, strain CKA2, stronger effect = lower value",0.985
same,normalized growth,"locus YOR069W, strain VPS5, stronger effect = lower value",0.957
same,normalized growth,"locus YOR136W, strain idh2, stronger effect = lower value",0.984
same,normalized growth,"locus YOR144C, strain elg1, stronger effect = lower value",0.994
same,normalized growth,"locus YOR184W, strain ser1, stronger effect = lower value",0.82 (active)
same,normalized growth,"locus YOR316C, strain cot1, stronger effect = lower value",0.992
same,normalized growth,"locus YPR119W, strain clb2, stronger effect = lower value",0.992
same,normalized growth,"locus YPR141C, strain kar3, stronger effect = lower value",1.02
same,normalized growth,"locus YPR163C, strain tif3, stronger effect = lower value",0.844 (active)
same,normalized growth,"locus YPR167C, strain met16, stronger effect = lower value",0.956
same,normalized growth,"strain wtn01, stronger effect = lower value",0.961
